Screens from PubChem.
The list is not random: actives were taken first. Their share in the collection is about 32%.
CYP2C9 act: increases human cytochrome P450 2C9 activity; recombinant CYP2C9, luciferin-H conversion, luminescence; hits give high values; factor 1 = untreated enzyme, 0 = blocked; actives 1.4% (n = 96,000); activation factor at 5 µM;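 active means activation factor of 2 or more for CYP2C9 at a 5 µM dose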;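 further: 0 = sulfaphenazole-blocked wells and 1 = vehicle-only wells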
PostGolgi ctrl: inhibits growth of the yeast control strain; efflux-deficient yeast background strain, growth absorbance A615, 16 h; actives 5% (n = 98,000); inhibition, % at 10 µM
CYP2C19 act: increases human CYP2C19 enzyme activity; P33261; recombinant CYP2C19, luciferin-H EGE luminescence; hits give high values; 0 = fully inhibited enzyme, 1 = untreated enzyme; activation factor at 5 µM; 96,000 tested, under 10 active; AID 1025;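 active means activation factor of at least 2 at 5 µM in the primary screen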;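 further: 0 = wells with 2.5 mM tranylcypromine and 1 = vehicle-only wells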
Target sequence (P33261 whole entry, looked up): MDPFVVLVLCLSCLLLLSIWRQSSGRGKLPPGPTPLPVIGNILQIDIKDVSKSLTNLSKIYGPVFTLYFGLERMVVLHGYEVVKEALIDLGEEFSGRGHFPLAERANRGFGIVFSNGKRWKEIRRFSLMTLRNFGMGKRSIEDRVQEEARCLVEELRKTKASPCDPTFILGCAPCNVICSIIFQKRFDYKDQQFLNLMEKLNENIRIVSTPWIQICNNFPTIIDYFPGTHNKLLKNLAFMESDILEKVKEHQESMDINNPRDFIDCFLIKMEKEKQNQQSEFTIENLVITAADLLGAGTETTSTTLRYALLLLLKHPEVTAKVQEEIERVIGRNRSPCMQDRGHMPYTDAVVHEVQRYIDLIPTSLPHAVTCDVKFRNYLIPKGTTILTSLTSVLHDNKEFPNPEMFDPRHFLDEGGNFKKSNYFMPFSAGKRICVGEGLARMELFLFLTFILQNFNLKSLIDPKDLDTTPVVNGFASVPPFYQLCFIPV
CYP2C19 inhib: blocks human cytochrome P450 2C19; P33261; CYP2C19 Supersomes, luciferin-H EGE luminescence, 30 min; inhibition, % at 5 µM; actives 21% (n = 96,000);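 active means CYP2C19 inhibition above a set limit at 5 µM in the primary screen, cut at about 50% in these data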;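 further: plate controls were negative control wells for no effect and 2.5 mM tranylcypromine positive control for full effect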
PostGolgi yeast: growth inhibition of a yeast mutant, post-Golgi transport screen; inhibition, % at 10 µM; actives 0.9% (n = 98,000); post-Golgi transport phenotypic cell assay; AID 739;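 further: yeast cells grown in 1536-well plates; yeast grown about 18 h at 30C before absorbance read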
CYP2C9 inh: blocks human cytochrome P450 2C9; P11712; CYP2C9 Supersomes, luciferin-H conversion, luminescence; inhibition, % at 5 µM; actives 20% (n = 96,000); AID 777;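 active means blocking of liver enzyme CYP2C9 beyond about 50% at 5 µM, limit read from the data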
The depositor's hits bear a star. Unless noted, no stated cut-off is given here; in the data, active means inhibition above about 30%; inactive means the rest.

`CCC(CCC(=O)Nc1cccc(C(=O)O)c1)C(=O)O` (centres undefined) gave PostGolgi ctrl 7.6 and PostGolgi yeast 3.0.
CCOc1ccc(C(=O)NCc2ccccn2)cc1 was read as CYP2C9 act 1.2, PostGolgi ctrl 0.5, CYP2C19 act 1.2, CYP2C19 inhib -16.7, PostGolgi yeast 1.0 and CYP2C9 inh -16.0.
Screening CCOC(=O)Cc1cc(=O)c2c(=O)n(-c3ccccc3)[nH]c2[nH]1 returned CYP2C9 act 1, PostGolgi ctrl 4.1, CYP2C19 act 0.9, CYP2C19 inhib 5.1, PostGolgi yeast 3.1 and CYP2C9 inh 4.8.
`Cc1ccc(N2CCN(S(=O)(=O)N(C)C)CC2)c(C)c1` gave CYP2C9 act 0.4, CYP2C19 act 0.1, CYP2C19 inhib 86.0* and CYP2C9 inh 63.5*.
For Cc1ccc(C)c(OCC(=O)Nc2nc3ccc([N+](=O)[O-])cc3s2)c1C the results were CYP2C9 act 1.2, PostGolgi ctrl 34.2*, CYP2C19 act 1.2, CYP2C19 inhib -24.1, PostGolgi yeast 5.7 and CYP2C9 inh -24.9.
O=C(Cn1ncn2c(cc3ccccc32)c1=O)NCCC1=CCCCC1 was read as CYP2C9 act 0.6, PostGolgi ctrl 14.6, CYP2C19 act 0, CYP2C19 inhib 99.3*, PostGolgi yeast 13.7 and CYP2C9 inh 40.7.
CCn1c(COc2ccc(C)cc2)nnc1SCC(=O)Nc1cc(OC)ccc1OC was read as CYP2C9 act 0.5, PostGolgi ctrl 5.9, CYP2C19 act 0.1, CYP2C19 inhib 89.5*, PostGolgi yeast -3.7 and CYP2C9 inh 47.9.
For CN1CCc2nc(SCC(=O)Nc3cccc(F)c3)c(C#N)c(-c3cccs3)c2C1 the results were CYP2C9 act 0, PostGolgi ctrl 2.1, CYP2C19 act 0.1, CYP2C19 inhib 94.6*, PostGolgi yeast -5.9 and CYP2C9 inh 100.5*.
For CCC(=O)N(Cc1cc(=O)[nH]c2ccccc12)C1CCCCC1 the results were CYP2C9 act 1, PostGolgi ctrl 1.8, CYP2C19 act 1.1, CYP2C19 inhib -5.7, PostGolgi yeast -5.1 and CYP2C9 inh 3.2.
Screening Cc1ccc(Cl)cc1N1CCN(C(=O)C2(S(=O)(=O)c3ccc(Cl)cc3)CC2)CC1 returned CYP2C9 act 0.1, PostGolgi ctrl 39.8*, CYP2C19 act 0.2, CYP2C19 inhib 83.9*, PostGolgi yeast -4.0 and CYP2C9 inh 88.9*.
Screening Cc1c(C(=O)NCC2CCCO2)sc2nc(-c3ccc(F)cc3)cn12 (centres undefined) returned CYP2C9 act 0.4, PostGolgi ctrl 2.2, CYP2C19 act 1, CYP2C19 inhib -2.4, PostGolgi yeast 7.1 and CYP2C9 inh 55.1*.
Screening COCCNC(=O)CN(C(=O)CCC(=O)Nc1cc(C)on1)c1ccccc1C returned CYP2C9 act 0.8, PostGolgi ctrl 3.6, CYP2C19 act 0.9, CYP2C19 inhib 10.3, PostGolgi yeast 3.0 and CYP2C9 inh 24.7.
Screening O=C(Cc1coc2ccc3ccccc3c12)Nc1nccs1 returned CYP2C9 act 0.6, PostGolgi ctrl 16.6, CYP2C19 act 0.9, CYP2C19 inhib 11.3, PostGolgi yeast 2.1 and CYP2C9 inh 38.9.
CCCCOc1ccc(CNn2c(C)nc3ccccc3c2=O)cc1 was read as CYP2C9 act 0.3, PostGolgi ctrl 20.2, CYP2C19 act 0.1, CYP2C19 inhib 91.4*, PostGolgi yeast 6.4 and CYP2C9 inh 66.9*.
Cc1cc(C)nc(NN2C(=O)/C(=C/c3ccc(O)cc3)SC2=S)n1 was read as CYP2C9 act 3.2*, PostGolgi ctrl 2.7, CYP2C19 act 1, CYP2C19 inhib 0.4, PostGolgi yeast -0.8 and CYP2C9 inh -224.5.
Screening COc1ccc(Br)cc1C1SCCN1S(C)(=O)=O (centres undefined) returned CYP2C9 act 1, PostGolgi ctrl 4.5, CYP2C19 act 0.5, CYP2C19 inhib 49.7, PostGolgi yeast -2.7 and CYP2C9 inh 2.7.
CCOC(=O)c1ccc(NC(=O)N2CCc3ccccc32)cc1 was read as CYP2C9 act 1, PostGolgi ctrl -3.6, CYP2C19 act 0.7, CYP2C19 inhib 30.2, PostGolgi yeast -10.7 and CYP2C9 inh 4.2.
For COc1cccc(OCc2nc3ccccc3[nH]2)c1 the results were CYP2C9 act 0.4, PostGolgi ctrl 19.9, CYP2C19 act 0, CYP2C19 inhib 100.2*, PostGolgi yeast 9.2 and CYP2C9 inh 64.6*.
CCOC(=O)c1cc(NC(=O)c2ccoc2C)cc(C(=O)OCC)c1 was read as CYP2C9 act 0.5, PostGolgi ctrl 12.1, CYP2C19 act 0.6, CYP2C19 inhib 40.0, PostGolgi yeast -1.3 and CYP2C9 inh 52.1*.
`Cc1occc1-c1nnc(SCc2nnc(-c3ccc(Cl)cc3)o2)n1C` gave PostGolgi ctrl 8.7 and PostGolgi yeast -1.6.
Screening COc1cc(CC(=O)OCC(=O)Nc2ncc(Cl)cc2Cl)cc(OC)c1OC returned CYP2C9 act 0.5, PostGolgi ctrl -1.1, CYP2C19 act 0.3, CYP2C19 inhib 67.0*, PostGolgi yeast -1.9 and CYP2C9 inh 45.3.
Screening N#Cc1nc(-c2ccccc2Cl)oc1N1CCOCC1 returned CYP2C9 act 1.4, PostGolgi ctrl 7.9, CYP2C19 act 0.9, CYP2C19 inhib 14.7, PostGolgi yeast 0.0 and CYP2C9 inh -39.3.
`O=C(NCc1ccc2c(c1)OCO2)c1ccc(CS(=O)(=O)c2ccc(Br)cc2)o1` gave CYP2C9 act 0.1, PostGolgi ctrl 14.6, CYP2C19 act 0.5, CYP2C19 inhib 54.7*, PostGolgi yeast -5.2 and CYP2C9 inh 94.9*.
For COc1ccccc1NC(=O)N(c1c(N)n(Cc2ccccc2)c(=O)[nH]c1=O)C1CCCC1 the results were CYP2C9 act 1.1, PostGolgi ctrl 7.8, CYP2C19 act 0.9, CYP2C19 inhib 7.0, PostGolgi yeast -4.4 and CYP2C9 inh -5.6.
Cc1cc(C)c2nc(SCCc3ccccc3)nc(C)c2c1 was read as CYP2C9 act 0.9, PostGolgi ctrl 14.4, CYP2C19 act 0.7, CYP2C19 inhib 31.3, PostGolgi yeast -4.2 and CYP2C9 inh 12.5.
`Cc1c(C(=O)NN2CCN(C)CC2)cccc1[N+](=O)[O-]` gave PostGolgi ctrl 29.4 and PostGolgi yeast 0.2.
`Cc1ccc(CCN2CC(C(=O)NCCCN3CCOCC3)CC2=O)cc1` (centres undefined) gave CYP2C9 act 1.1, PostGolgi ctrl -7.3, CYP2C19 act 1.1, CYP2C19 inhib -8.6, PostGolgi yeast -4.2 and CYP2C9 inh -10.2.
`CCOC(=O)C1=C(Cc2ccc(OC)cc2)C(=O)c2ccccc2C1=O` gave CYP2C9 act 0.5, PostGolgi ctrl 12.6, CYP2C19 act 0.4, CYP2C19 inhib 56.5*, PostGolgi yeast 18.2 and CYP2C9 inh 54.6*.
Screening Cc1cccc(NS(=O)(=O)c2cccs2)c1 returned CYP2C9 act 0.8, PostGolgi ctrl 16.1, CYP2C19 act 0.1, CYP2C19 inhib 93.4*, PostGolgi yeast 14.6 and CYP2C9 inh 20.2.
